Screening results from PubChem BioAssay.
An excerpt weighted towards active compounds, which were near 3.7% of everything screened.
GLP-1R agonist: agonists of human GLP-1 receptor. P43220. AID 624172. HEK293 GLP-1R CRE-luciferase, luminescence, 4-6 h; cells express a hypersensitive GLP-1R form. Potency, µM (titrated, usually from 45.6 µM), most hits filed as activators. actives 0.007% (n = 380,000)
Target sequence (P43220 whole entry, looked up): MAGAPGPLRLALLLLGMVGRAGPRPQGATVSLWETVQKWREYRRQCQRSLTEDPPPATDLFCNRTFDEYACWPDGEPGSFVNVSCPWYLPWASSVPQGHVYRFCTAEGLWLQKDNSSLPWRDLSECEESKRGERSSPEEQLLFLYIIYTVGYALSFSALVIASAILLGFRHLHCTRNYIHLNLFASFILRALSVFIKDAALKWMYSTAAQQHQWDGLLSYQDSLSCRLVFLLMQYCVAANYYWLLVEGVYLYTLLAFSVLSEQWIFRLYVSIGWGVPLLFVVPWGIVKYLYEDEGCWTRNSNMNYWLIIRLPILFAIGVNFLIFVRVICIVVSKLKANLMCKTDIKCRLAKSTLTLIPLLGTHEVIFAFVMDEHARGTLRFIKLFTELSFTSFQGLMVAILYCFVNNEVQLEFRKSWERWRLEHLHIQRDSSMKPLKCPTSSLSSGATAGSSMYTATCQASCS
HepG2 tox: HepG2 cytotoxicity, counter-screen for TGF-b inhibitors; HepG2 CAGA-GFP viability, ATP luminescence, 18 h; actives 0.76% (n = 410,000); AID 588856; Potency, µM (highest dose often 46.1 µM), hits mostly cytotoxic
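HepG2 CAGA-GFP cells (1000/well, DMEM with 1% FBS) received compound, then TGF-beta at 500 pg/mL final, and were incubated 18 hours at 37 degrees C. Viability was read by CellTiter-Glo luminescence. Media-only wells were set as complete cell-killing and DMSO as no toxicity.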
ATXN viability: reduces viability in counter-screen for ATXN expression inhibitors; actives 0.49% (n = 400,000); S2 cells (HEK-293 line with an ATXN2-luciferase reporter) viability, CellTiter-Fluor protease fluorescence, 24 h; Potency, µM (top dose mostly 56.7 µM), most hits filed as cytotoxic; also: nearly all actives have a fitted effect of over 40% in size
ATXN2 expr inh: reduces ATXN2 reporter expression in HEK-293 cells. HEK-293 ATXN2-luciferase reporter, luminescence, 24 h. Potency, µM (doses to about 57 µM), hits mostly inhibitors. actives 0.72% (n = 360,000); also: nearly all actives have a fitted effect of over 55% in size
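ATXN2-luciferase reporter cells (luciferase flanked by upstream and downstream ATXN2 gene portions) were treated 24 h at 37 °C with compounds at up to 57 uM. SteadyGlo luminescence gave expression; GF-AFC fluorescence gave viability.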
GLP1R inv ag: GLP-1 receptor (human) inverse agonism; P43220; HEK293 GLP-1R CRE-luciferase, luminescence, 24 h; GLP-1R form is constitutively active; Potency, µM (titrated, usually from 38.3 µM), actives largely listed as inhibitors; actives 1.6% (n = 410,000); AID 624417; also: nearly all actives have a fitted effect of over 55% in size
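Luminescence readout: a drop in cAMP-driven luciferase signal flags inverse agonism at a constitutively active GLP-1R stably expressed in HEK293. Compound exposure lasted 24 hr at 37 deg C, 5% CO2.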
TGFb SMAD3 inh: blocks TGF-b signaling; HepG2 CAGA-GFP TGF-b/SMAD3 reporter, GFP fluorescence, 18 h; TGF-beta stimulated, 500 pg/mL final; Potency, µM (doses to about 46.1 µM), actives largely listed as inhibitors; actives 1.2% (n = 410,000); AID 588855; also: nearly all actives have a fitted effect of over 65% in size
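Per well, imaged GFP fluorescence of HEPG2 CAGA-GFP cells gives the signal; cells get compound, then TGF-beta (500 pg/mL final), 18 h at 37 degrees C; %Activity versus -TGF-beta and +DMSO controls.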
A number is an active result; . = inactive; ? = inconclusive; / = no result given; ! = repeats disagree; [ ] = remark or other dose. Calls follow the shape of the dose curve; as a rule, active = well fitted curve in the direction sought with a large enough effect; inconclusive = small, poorly fitted or top-dose-only effect, or another doubt; inactive = no such curve, though single readings can be large; an effect the other way counts as inactive or inconclusive.

SMILES	GLP-1R agonist	HepG2 tox	ATXN viability	ATXN2 expr inh	GLP1R inv ag	TGFb SMAD3 inh
Cc1ccccc1NC(=O)c1nc(SCc2ccccc2F)ncc1Cl	/	.	/	/	/	.
CC(=O)Nc1ccc(N2CCN(c3ccc(C(F)(F)F)cn3)CC2)nc1	.	.	.	.	.	.
O=C(Nc1cc(Cl)cc(Cl)c1)C1CC(=O)N(C2CCCC2)C1 (stereo not drawn)	.	10µM	.	.	8.9µM	?
Cc1c([N+](=O)[O-])cnc2ccccc12	/	.	/	/	/	.
N/C(=N\S(=O)(=O)c1cc(C(F)(F)F)cc(C(F)(F)F)c1)c1ccncc1	.	.	.	.	.	.
CCOc1ccccc1NC(=O)C(Cc1ccccc1)NS(=O)(=O)c1ccc(Br)s1 (stereo not drawn)	.	.	.	.	11.2µM	?
CC(=O)OCC(NC(=O)C(COCc1ccccc1)NC(=O)OC(C)(C)C)C1OC(n2cc(F)c(=O)[nH]c2=O)C(OC(C)=O)C1OC(C)=O (stereo not drawn)	/	.	/	/	/	.
CC(=O)c1ccc(Nc2ccc([N+](=O)[O-])c3nonc23)cc1	.	.	?	/	.	11µM
COc1ccc(OC)c(NC(=S)NCCSc2ccc(C)cc2)c1	.	.	.	.	?	?
O=C(NC(c1ccc(F)cc1)c1ccc2ccccc2n1)C1CCN(CCOc2ccc(Cl)cc2)CC1 (stereo not drawn)	.	.	14µM	?	6.3µM	16µM
CCN(CC)C(=O)COc1ccc(-c2nnc(N3CCCCC3)c3ccccc23)cc1	.	.	.	.	.	.
O=C1c2cccc(NCCCNCCO)c2C(=O)c2cccc(NCCCNCCO)c21	.	.	/	13µM	?	16µM
COc1ccc(C[C@H]2CN3C(=NC[C@H]3C)N2CCNC(=O)c2ccc(C)c(Br)c2)cc1	.	.	28µM	.	?	?
Cc1sc2ccccc2[n+]1C	/	.	/	/	/	.
CN(C)c1ccc(/C=C(\C#N)c2ccccn2)cc1	.	.	.	11µM	?	.
CCN(CC)CCNC(=O)c1ccc2nc(-c3ccccc3)c(-c3ccc(CN4CCC(n5c(=O)[nH]c6ccccc65)CC4)cc3)nc2c1	/	/	/	27.3µM	/	/
Cc1ccc(S(=O)(=O)N2c3ccccc3OCC2c2ccccc2)cc1 (stereo not drawn)	.	.	.	?	?	.
CCCCCCCCCCOC(=O)Cn1c(COc2ccc(Cl)cc2)[n+](C)c2ccccc21	.	13µM	/	/	?	13µM
CCN1CCCC1CNCc1cc2c(OC)c(OC)c(OC)cc2nc1N(C)C (stereo not drawn)	/	/	.	/	/	/
O=C(Nc1ccc(F)cc1F)NC1CCN(S(=O)(=O)c2ccc(F)cc2)CC1	.	.	.	.	?	.
Cc1cc(C(=O)CN2C(=O)c3ccccc3S2(=O)=O)c(C)n1-c1ccccc1	.	.	.	4.5µM	1.4µM	.
CCOc1ccccc1N1CCN(C(=S)NCc2ccc(Cl)cc2)CC1	.	.	?	.	11µM	?
Cc1ccc(CNC(=O)c2cc3c(=O)n(Cc4ccco4)ccc3nc2C)cc1	/	.	/	/	?	?
Cc1cccc(C)c1OCCCCn1c(C2CC(=O)N(c3ccc(F)cc3)C2)nc2ccccc21 (stereo not drawn)	/	.	?	.	?	?
O=c1c2ccccc2c(C=NCCc2ccccc2)c(O)n1Cc1ccccc1	.	.	?	?	5µM	.
SMILES	GLP-1R agonist	HepG2 tox	ATXN viability	ATXN2 expr inh	GLP1R inv ag	TGFb SMAD3 inh
O=C(Nc1nc2ccc(Cl)cc2s1)C1CC1	.	.	.	.	?	?
Nc1nc(Sc2ccc([N+](=O)[O-])c3nonc23)c2[nH]cnc2n1	.	.	/	14µM	?	?
NC(=S)N1OC[C@@H]2COc3ccc4ccccc4c3[C@@H]21	.	.	.	14µM	?	?
COc1ccc(C(C(=O)NC2CCCC2)N(C(=O)c2ccoc2C)c2ccc(C)c(C)c2)cc1 (stereo not drawn)	.	.	.	.	10µM	.
NC(=S)N=Nc1c(O)n(CCCl)c2ccc(Cl)cc12	.	.	.	.	?	.
N=c1sccn1CC(=O)Nc1cccc(S(=O)(=O)N2CCCCCC2)c1	.	.	15.8µM	/	?	.
COc1ccc(CCNC(=O)Cc2c(C)c3c(cc(C)c4c(C)coc43)oc2=O)cc1	/	.	/	/	.	.
Cc1ccc(-n2[nH]c(=O)c(-c3ccccn3)c2C)cc1	.	.	.	1.8µM	1µM	.
COc1ccc2c(c1)-c1c(ssc1=S)C(C)(C)N2S(=O)(=O)c1ccc(C)cc1	.	.	?	.	2.8µM	.
O=C(Nc1ccccc1F)c1ccc(Cn2nc(N3CCN(c4ccccc4)CC3)ccc2=O)o1	/	.	?	?	.	?
CC1=NN(C(N)=S)C(=O)C1N=Nc1cccc(C(=O)O)c1 (stereo not drawn)	.	.	.	.	.	.
CCCCNC(=S)Nc1ccccc1Cc1ccccc1	.	.	.	.	11µM	.
COc1ccc(C2CC(c3ccccc3)Oc3cc(OC)ccc32)cc1 (stereo not drawn)	/	.	/	/	/	.
CN(C)C(=O)N1CCC(C(=O)NCc2ccc(F)cc2Cl)CC1	.	.	?	.	.	.
Clc1ccc(CN2C3=NCCCN3c3ccccc32)cc1Cl	.	.	.	?	11µM	.
CCCCN(C)C(=O)c1ccc(Nc2nc(C(N)Cc3ccccc3)cs2)nc1 (stereo not drawn)	.	.	?	?	.	?
Nc1c(Cl)cc(/C=C2\C=Cc3ccccc32)cc1Cl	/	.	/	/	/	.
Cc1cc(Cl)ccc1NC(=O)NC1CCN(S(=O)(=O)c2ccc(F)cc2)CC1	.	.	.	.	6.3µM	.
CC(C)C[C@H](N)c1cn([C@@H](CCCCN)C(=O)N2CCNCC2)nn1	.	.	?	1.6µM	0.89µM	?
CCOC(=O)C1CCCN(C(=O)CCS(=O)(=O)c2cc3c(cc2Cl)NC(=O)CO3)C1 (stereo not drawn)	.	.	.	.	.	.
CCCCCCCCCCCCCCCC[N+](C)(C)CCl	.	.	?	.	3.55µM	?
CC(NC(=O)c1cccnc1)c1nnc2n1CCN(Cc1ccc(-c3ccccc3)cc1)CC2 (stereo not drawn)	/	/	.	/	/	/
Cc1cc(C)c2c(n1)sc1c(O)cc(=O)[nH]c12	.	.	.	.	.	.
O=C(COC(=O)C(O)c1ccccc1)NC12CC3CC(CC(C3)C1)C2 (stereo not drawn)	.	.	.	.	.	.
S=C(NCc1ccco1)Nc1ccc(Cl)c(Cl)c1	.	.	.	?	10µM	?
